{"source": "the supplement of paper PMC7366291", "note": "Structures can show the parent of a compound that is named as a salt. ± gives the standard deviation of the averaged measurements.", "data": [{"test_system": "Danio rerio Tg(wt1b:EGFP) embryo, pronephros", "assay": "glomerular width (mean of left and right), fold change vs DMSO control; higher = wider glomerulus", "settings": "25 µM; exposure: 24-48 hpf", "method_in_brief": "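Dechorionated Tg(wt1b:EGFP) zebrafish embryos were exposed to 25 μM compound in 0.5% DMSO, HEPES-buffered E3 with 0.003% PTU, from 24 to 48 hpf at 28.5°C. Pronephroi were imaged dorsally in agarose-filled 96-well plates (470 nm, 10 z-slices). On maximum projections, 16 reference points were set manually in Fiji and a macro computed distances and angles. Values more than 2 SD from the feature mean were excluded. Each feature is a fold change relative to the mean of same-day DMSO controls.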", "values": [{"smiles": "CN(C/C=C/C#CC(C)(C)C)Cc1cccc2ccccc12", "note": "[Terbinafine]", "glomerular width": "1 ± 0.012"}, {"smiles": "CCCN[C@H]1CCc2nc(N)sc2C1", "note": "[Pramipexole dihydrochloride]", "glomerular width": "1.03 ± 0.049"}, {"smiles": "Nc1cc(C(Cl)=C(Cl)Cl)c(S(N)(=O)=O)cc1S(N)(=O)=O", "note": "[Clorsulon]", "glomerular width": "0.948 ± 0.062"}, {"smiles": "O=C(O)CN(CCN(CC(=O)O)CC(=O)O)CCN(CC(=O)O)CC(=O)O", "note": "[Pentetic acid]", "glomerular width": "0.98 ± 0.017"}, {"smiles": "O=C(O[C@@H]1C[C@@H]2C[C@H]3C[C@H](C1)N2CC3=O)c1c[nH]c2ccccc12", "note": "[Dolasetron mesilate]", "glomerular width": "1.01 ± 0.018"}, {"smiles": "CCCCCCCCNC(C)C(O)c1ccc(SC(C)C)cc1", "note": "(stereo unspecified) [Suloctidil]", "glomerular width": "0.877 ± 0.029"}]}, {"test_system": "Danio rerio Tg(wt1b:EGFP) embryo, pronephros", "assay": "fraction of imaged embryos annotated as normal kidney; higher = less nephrotoxic; extreme values may be limits of the assay", "settings": "25 µM; exposure: 24-48 hpf", "method_in_brief": "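The read-out is the proportion of embryos in each treatment manually annotated as normal-kidney. Exposure ran from 24 to 48 hpf at 28.5°C in 12-well plates, using dechorionated Tg(wt1b:EGFP) zebrafish embryos in 5 mM HEPES-buffered E3 with 0.003% PTU, 0.5% DMSO and 25 μM compound. For imaging, larvae were anaesthetised with tricaine, positioned dorsally in agarose-filled 96-well plates and captured by widefield fluorescence (470 nm, 10 z-slices), with scoring done on maximum projections.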", "values": [{"smiles": "CN(C)CCN(Cc1cccs1)c1ccccn1", "note": "[Methapyrilene hydrochloride]", "fraction of imaged embryos annotated as normal kidney": 0.917}, {"smiles": "Cc1ccnc2c1NC(=O)c1cccnc1N2C1CC1", "note": "[Nevirapine]", "fraction of imaged embryos annotated as normal kidney": 0.917}, {"smiles": "CC(Oc1ccccc1)C(=O)N[C@@H]1C(=O)N2[C@@H]1SC(C)(C)[C@@H]2C(=O)O", "note": "(stereo partly specified) [Phenethicillin potassium salt]", "fraction of imaged embryos annotated as normal kidney": 0.667}, {"smiles": "CN1CCN(CCCN2c3ccccc3Sc3ccc(C(F)(F)F)cc32)CC1", "note": "[Trifluoperazine dihydrochloride]", "fraction of imaged embryos annotated as normal kidney": 0.833}, {"smiles": "CCN(CC)CCCC(C)Nc1c2ccc(Cl)cc2nc2ccc(OC)cc12", "note": "(stereo unspecified) [Quinacrine dihydrochloride hydrate]", "fraction of imaged embryos annotated as normal kidney": 0.75}, {"smiles": "N=C(N)NCCN1CCCCCCC1", "note": "[Guanethidine sulfate]", "fraction of imaged embryos annotated as normal kidney": 0.917}, {"smiles": "Nc1nc(=O)c2c([nH]1)NC[C@@H](CNc1ccc(C(=O)N[C@@H](CCC(=O)O)C(=O)O)cc1)N2C=O", "note": "[Folinic acid calcium salt]", "fraction of imaged embryos annotated as normal kidney": 0.583}, {"smiles": "COc1cc2nc(N(C)CCCNC(=O)C3CCCO3)nc(N)c2cc1OC", "note": "(stereo unspecified) [Alfuzosin hydrochloride]", "fraction of imaged embryos annotated as normal kidney": 0.818}, {"smiles": "CC(=O)O[C@]1(C(C)=O)CC[C@H]2[C@@H]3C=C(C)C4=CC(=O)CC[C@]4(C)[C@H]3CC[C@@]21C", "note": "[Megestrol acetate]", "fraction of imaged embryos annotated as normal kidney": 0.917}, {"smiles": "CCN(CC)CCNC(=O)c1cc(Cl)c(N)cc1OC", "note": "[Metoclopramide monohydrochloride]", "fraction of imaged embryos annotated as normal kidney": 0.833}, {"smiles": "COCC1=C(C(=O)OC(C)OC(=O)OC(C)C)N2C(=O)[C@@H](NC(=O)/C(=N\\OC)c3csc(N)n3)[C@H]2SC1", "note": "(stereo partly specified) [Cefpodoxime proxetil]", "fraction of imaged embryos annotated as normal kidney": 1}, {"smiles": "CCC(=O)[C@@]1(C)[C@H](C)C[C@H]2[C@@H]3CCC4=CC(=O)C=C[C@]4(C)[C@H]3[C@@H](O)C[C@@]21C", "note": "[Rimexolone]", "fraction of imaged embryos annotated as normal kidney": 0.333}, {"smiles": "Brc1c(NC2=NCCN2)ccc2nccnc12", "note": "[Brimonidine L-Tartrate]", "fraction of imaged embryos annotated as normal kidney": 1}, {"smiles": "COc1ccc2[nH]c([S+]([O-])Cc3ncc(C)c(OC)c3C)nc2c1", "note": "(stereo unspecified) [Omeprazole]", "fraction of imaged embryos annotated as normal kidney": 0.667}, {"smiles": "CCOC(=O)[C@H](CCc1ccccc1)N[C@@H](C)C(=O)N1Cc2ccccc2C[C@H]1C(=O)O", "note": "[Quinapril hydrochloride]", "fraction of imaged embryos annotated as normal kidney": 1}, {"smiles": "O=C(NC(Cc1cc(=O)[nH]c2ccccc12)C(=O)O)c1ccc(Cl)cc1", "note": "(stereo unspecified) [Rebamipide]", "fraction of imaged embryos annotated as normal kidney": 0.917}, {"smiles": "C[C@@H]1C[C@H]2[C@@H]3C[C@H](F)C4=CC(=O)C=C[C@]4(C)[C@@]3(Cl)[C@@H](O)C[C@]2(C)[C@H]1C(=O)COC(=O)C(C)(C)C", "note": "[Clocortolone pivalate]", "fraction of imaged embryos annotated as normal kidney": 0.167}, {"smiles": "CC(C)N1CCN(c2ccc(OCC3COC(Cn4cncn4)(c4ccc(Cl)cc4Cl)O3)cc2)CC1", "note": "(stereo unspecified) [Terconazole]", "fraction of imaged embryos annotated as normal kidney": 1}, {"smiles": "CNCCC=C1c2ccccc2CCc2ccccc21", "note": "[Nortriptyline hydrochloride]", "fraction of imaged embryos annotated as normal kidney": 0.833}, {"smiles": "CCN(CC)C(C)CN1c2ccccc2Sc2ccccc21", "note": "(stereo unspecified) [Ethopropazine hydrochloride]", "fraction of imaged embryos annotated as normal kidney": 0.917}, {"smiles": "CN1CCC(=C2c3ccccc3Sc3ccccc32)CC1", "note": "[Pimethixene maleate]", "fraction of imaged embryos annotated as normal kidney": 0.917}, {"smiles": "CCOc1ccc2ccccc2c1C(=O)N[C@@H]1C(=O)N2[C@@H]1SC(C)(C)[C@@H]2C(=O)O", "note": "[Nafcillin sodium salt monohydrate]", "fraction of imaged embryos annotated as normal kidney": 0.833}, {"smiles": "Cc1ccc(NC(=O)c2ccc(CN3CCN(C)CC3)cc2)cc1Nc1nccc(-c2cccnc2)n1", "note": "[Imatinib]", "fraction of imaged embryos annotated as normal kidney": 1}, {"smiles": "CCCCCN(C)CCC(O)(P(=O)(O)O)P(=O)(O)O", "note": "[Ibandronate sodium]", "fraction of imaged embryos annotated as normal kidney": 0.833}, {"smiles": "CC(=O)OCC(=O)[C@@]1(O)CC[C@H]2[C@@H]3CCC4=CC(=O)C=C[C@]4(C)[C@@]3(F)[C@@H](O)C[C@@]21C", "note": "[Isoflupredone acetate]", "fraction of imaged embryos annotated as normal kidney": 0.583}]}]}
